# From the supplement of paper PMC10849652
# Of roughly 7,900 targets only a part is listed; those with a hit were picked by preference. About 0.6% of all pairs of compound and target were hits. Values without a mark were called inactive.
# How the values were obtained:
# Test in all cases: log2 fold change, soluble protein after heating vs DMSO (PISA); higher = thermal stabilisation; K562 cells, 10 uM, 30 min; active = over 0.2 and 3.5 SD of the protein, either way, in both replicates (recomputed)
# [1] = compound: NC(=O)Nc1cc(-c2cccc(F)c2)sc1C(=O)N[C@H]1CCCNC1
# Outline: (§1)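 K562 cells at 2×10^6 cells/mL were given 10 μM compound for 30 min. Aliquots then went through 3 min of heating across 48°C-58°C, were pooled, and were extracted in PBS with 0.5% NP-40 at 4°C, and the supernatant after 21,000xg for 90 min was quantified by TMTpro 16plex LC-MS/MS with channel sums equalised. Thermal stability relative to control samples, from duplicates, is given as log2 fold change.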
# [2] = compound: NC(=O)c1cnc(N[C@@H]2CCCC[C@@H]2N)nc1Nc1cccc(-n2nccn2)c1
# Outline: as §1
# [3] = compound: NC1(c2ccc(-c3nc4ccn5c(=O)[nH]nc5c4cc3-c3ccccc3)cc2)CCC1
# Outline: as §1
# [4] = compound: NCC(=O)Nc1ccc(-n2nc(C(F)(F)F)cc2-c2ccc3c(ccc4ccccc43)c2)cc1
# Outline: as §1
# [5] = compound: Nc1ccccc1NC(=O)c1ccc(CNC(=O)OCc2cccnc2)cc1 [entinostat]
# Outline: as §1
# [6] = compound: O=C(CCCCCCC(=O)Nc1ccccc1)NO [vorinostat]
# Outline: as §1
# [7] = compound: O=C(CCCCCCNC(=O)c1cnc(N(c2ccccc2)c2ccccc2Cl)nc1)NO [citarinostat]
# Outline: as §1
# [8] = compound: O=C(O)c1ccc2c(c1)nc(Nc1cccc(Cl)c1)c1ccncc12 [silmitasertib]
# Outline: as §1
# [9] = compound: O=C1NC(=O)C(c2cnc3ccccn23)=C1c1cn2c3c(cc(F)cc13)CN(C(=O)N1CCCCC1)CC2
# Outline: as §1
# [10] = compound: c1cc(OCCN2CCCCC2)cc(-c2n[nH]c3ccc(-c4nnc[nH]4)cc23)c1
# Outline: as §1
# [11] = compound: c1cn2cc(-c3ccc4cn[nH]c4c3)nc(Nc3ccc(N4CCOCC4)cc3)c2n1 [entospletinib]
# Outline: as §1
# UniProt Q16630, sequence (Q16630 whole entry, looked up): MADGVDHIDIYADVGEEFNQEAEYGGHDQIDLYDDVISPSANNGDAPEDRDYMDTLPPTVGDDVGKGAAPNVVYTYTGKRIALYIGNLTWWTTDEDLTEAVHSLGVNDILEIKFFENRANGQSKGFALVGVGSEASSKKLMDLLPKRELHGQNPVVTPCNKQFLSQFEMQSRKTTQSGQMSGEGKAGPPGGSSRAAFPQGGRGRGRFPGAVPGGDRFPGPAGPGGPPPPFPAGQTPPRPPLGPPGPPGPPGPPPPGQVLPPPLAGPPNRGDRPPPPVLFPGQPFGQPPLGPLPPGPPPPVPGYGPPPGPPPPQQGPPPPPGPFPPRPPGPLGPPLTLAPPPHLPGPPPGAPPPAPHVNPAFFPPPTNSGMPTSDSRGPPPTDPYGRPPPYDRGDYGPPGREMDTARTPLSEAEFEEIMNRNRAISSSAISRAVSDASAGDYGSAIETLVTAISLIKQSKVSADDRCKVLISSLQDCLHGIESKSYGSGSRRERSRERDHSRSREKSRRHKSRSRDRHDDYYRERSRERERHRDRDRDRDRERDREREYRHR
# UniProt A6NHX0, sequence (A6NHX0 whole entry, looked up): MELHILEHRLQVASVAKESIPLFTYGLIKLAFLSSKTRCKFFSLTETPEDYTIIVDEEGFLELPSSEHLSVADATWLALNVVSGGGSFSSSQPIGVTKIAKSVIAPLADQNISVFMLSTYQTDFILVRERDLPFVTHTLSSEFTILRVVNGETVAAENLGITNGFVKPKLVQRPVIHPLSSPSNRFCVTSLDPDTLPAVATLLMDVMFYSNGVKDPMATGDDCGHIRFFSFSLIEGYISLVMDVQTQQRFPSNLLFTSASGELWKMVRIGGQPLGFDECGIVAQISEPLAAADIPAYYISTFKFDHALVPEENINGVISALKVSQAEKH
# UniProt Q9UNS2, sequence (Q9UNS2 whole entry, looked up): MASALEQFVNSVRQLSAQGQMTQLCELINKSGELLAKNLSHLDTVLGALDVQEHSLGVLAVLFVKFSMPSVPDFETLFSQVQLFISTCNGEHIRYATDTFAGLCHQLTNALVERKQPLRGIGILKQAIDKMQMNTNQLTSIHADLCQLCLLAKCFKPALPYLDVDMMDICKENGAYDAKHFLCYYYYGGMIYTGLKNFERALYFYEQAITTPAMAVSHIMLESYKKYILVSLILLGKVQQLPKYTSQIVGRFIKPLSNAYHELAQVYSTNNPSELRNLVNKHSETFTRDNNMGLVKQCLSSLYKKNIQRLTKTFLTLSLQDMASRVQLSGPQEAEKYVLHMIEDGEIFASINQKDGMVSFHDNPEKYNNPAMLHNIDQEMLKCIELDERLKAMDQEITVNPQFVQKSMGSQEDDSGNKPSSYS
# UniProt P51790, sequence (P51790 whole entry, looked up): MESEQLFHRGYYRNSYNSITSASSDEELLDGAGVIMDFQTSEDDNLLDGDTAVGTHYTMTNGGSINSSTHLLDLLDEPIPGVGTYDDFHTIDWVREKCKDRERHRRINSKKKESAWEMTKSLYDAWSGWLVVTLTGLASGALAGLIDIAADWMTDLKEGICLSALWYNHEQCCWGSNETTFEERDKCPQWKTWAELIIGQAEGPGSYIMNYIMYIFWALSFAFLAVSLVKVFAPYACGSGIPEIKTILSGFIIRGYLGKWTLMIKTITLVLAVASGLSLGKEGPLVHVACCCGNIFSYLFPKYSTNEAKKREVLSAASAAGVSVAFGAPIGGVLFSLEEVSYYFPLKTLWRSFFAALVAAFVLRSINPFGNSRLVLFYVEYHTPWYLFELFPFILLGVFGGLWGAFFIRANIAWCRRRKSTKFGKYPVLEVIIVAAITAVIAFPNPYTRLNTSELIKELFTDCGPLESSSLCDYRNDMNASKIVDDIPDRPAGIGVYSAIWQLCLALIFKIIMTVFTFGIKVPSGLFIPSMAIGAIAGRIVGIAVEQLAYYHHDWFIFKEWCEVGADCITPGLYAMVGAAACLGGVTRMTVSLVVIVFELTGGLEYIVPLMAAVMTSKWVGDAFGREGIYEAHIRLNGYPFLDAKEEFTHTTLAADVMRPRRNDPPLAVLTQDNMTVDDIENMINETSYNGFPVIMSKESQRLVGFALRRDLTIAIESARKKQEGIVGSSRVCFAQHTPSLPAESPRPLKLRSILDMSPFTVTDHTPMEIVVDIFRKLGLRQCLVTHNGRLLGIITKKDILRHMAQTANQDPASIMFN
# UniProt P14635, sequence (P14635 whole entry, looked up): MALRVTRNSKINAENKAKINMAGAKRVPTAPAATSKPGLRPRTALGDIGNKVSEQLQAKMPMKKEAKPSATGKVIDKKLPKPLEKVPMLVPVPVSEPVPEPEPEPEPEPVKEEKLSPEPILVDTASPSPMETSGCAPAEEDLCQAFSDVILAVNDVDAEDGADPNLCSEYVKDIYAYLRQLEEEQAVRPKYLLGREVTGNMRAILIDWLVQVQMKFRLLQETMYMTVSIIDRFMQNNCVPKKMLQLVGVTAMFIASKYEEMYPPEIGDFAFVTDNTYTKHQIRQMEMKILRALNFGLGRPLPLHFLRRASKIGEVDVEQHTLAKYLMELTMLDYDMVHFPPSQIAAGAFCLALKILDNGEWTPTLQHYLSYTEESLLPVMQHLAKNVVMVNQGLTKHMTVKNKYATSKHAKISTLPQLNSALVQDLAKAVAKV
# UniProt Q8N163, sequence (Q8N163 whole entry, looked up): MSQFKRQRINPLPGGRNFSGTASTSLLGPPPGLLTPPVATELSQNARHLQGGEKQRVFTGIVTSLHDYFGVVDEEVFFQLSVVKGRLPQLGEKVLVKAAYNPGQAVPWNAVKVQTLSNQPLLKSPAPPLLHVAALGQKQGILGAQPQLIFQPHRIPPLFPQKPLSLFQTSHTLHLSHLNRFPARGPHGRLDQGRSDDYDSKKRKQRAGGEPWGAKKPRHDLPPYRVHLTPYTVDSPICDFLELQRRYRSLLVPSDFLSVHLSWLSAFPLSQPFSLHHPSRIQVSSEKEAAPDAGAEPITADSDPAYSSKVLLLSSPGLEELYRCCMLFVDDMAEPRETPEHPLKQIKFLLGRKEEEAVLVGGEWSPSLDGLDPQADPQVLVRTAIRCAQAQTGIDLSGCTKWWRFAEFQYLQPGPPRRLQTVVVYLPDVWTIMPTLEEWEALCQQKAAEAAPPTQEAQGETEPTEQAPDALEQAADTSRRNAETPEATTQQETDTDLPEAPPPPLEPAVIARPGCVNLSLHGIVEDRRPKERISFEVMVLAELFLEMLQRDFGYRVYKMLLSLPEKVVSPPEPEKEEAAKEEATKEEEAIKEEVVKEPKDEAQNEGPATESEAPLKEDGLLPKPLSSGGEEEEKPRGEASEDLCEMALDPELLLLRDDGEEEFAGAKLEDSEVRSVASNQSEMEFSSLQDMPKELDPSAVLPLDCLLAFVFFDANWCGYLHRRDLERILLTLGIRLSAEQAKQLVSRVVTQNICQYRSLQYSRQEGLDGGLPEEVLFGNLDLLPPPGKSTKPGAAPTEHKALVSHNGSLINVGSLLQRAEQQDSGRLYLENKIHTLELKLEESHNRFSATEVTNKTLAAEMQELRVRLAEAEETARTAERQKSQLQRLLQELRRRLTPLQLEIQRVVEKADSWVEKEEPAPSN
# UniProt P14854, sequence (P14854 whole entry, looked up): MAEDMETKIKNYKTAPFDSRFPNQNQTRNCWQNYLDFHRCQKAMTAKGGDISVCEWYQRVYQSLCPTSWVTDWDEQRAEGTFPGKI
# UniProt Q13137, sequence (Q13137 whole entry, looked up): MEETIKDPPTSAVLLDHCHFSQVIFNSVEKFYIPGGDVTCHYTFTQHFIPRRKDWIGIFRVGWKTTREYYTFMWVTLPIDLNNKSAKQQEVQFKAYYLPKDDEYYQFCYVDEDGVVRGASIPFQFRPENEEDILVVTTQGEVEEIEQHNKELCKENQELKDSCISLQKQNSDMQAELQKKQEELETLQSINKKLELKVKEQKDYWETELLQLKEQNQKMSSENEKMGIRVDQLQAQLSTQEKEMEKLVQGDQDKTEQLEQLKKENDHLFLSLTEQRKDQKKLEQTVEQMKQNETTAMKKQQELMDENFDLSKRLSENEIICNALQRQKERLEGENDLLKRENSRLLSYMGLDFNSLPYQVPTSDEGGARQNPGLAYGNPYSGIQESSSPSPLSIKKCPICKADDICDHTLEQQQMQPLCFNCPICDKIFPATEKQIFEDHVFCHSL
# UniProt O00748, sequence (O00748 whole entry, looked up): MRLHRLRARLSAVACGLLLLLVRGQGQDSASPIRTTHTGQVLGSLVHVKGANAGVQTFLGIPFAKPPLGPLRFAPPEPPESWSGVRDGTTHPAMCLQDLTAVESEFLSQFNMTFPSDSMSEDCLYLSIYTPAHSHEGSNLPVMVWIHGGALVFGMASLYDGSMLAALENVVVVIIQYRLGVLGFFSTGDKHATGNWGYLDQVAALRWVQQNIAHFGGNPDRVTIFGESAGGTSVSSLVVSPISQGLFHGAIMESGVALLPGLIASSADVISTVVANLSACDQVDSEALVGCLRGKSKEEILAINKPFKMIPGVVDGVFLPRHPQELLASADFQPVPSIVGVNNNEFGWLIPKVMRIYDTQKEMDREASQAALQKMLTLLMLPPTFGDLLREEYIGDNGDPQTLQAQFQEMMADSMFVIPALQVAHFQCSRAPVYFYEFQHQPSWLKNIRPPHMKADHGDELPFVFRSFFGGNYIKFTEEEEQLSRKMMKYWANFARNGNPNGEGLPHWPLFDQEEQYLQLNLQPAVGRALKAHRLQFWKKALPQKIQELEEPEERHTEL
# UniProt Q00534, sequence (Q00534 whole entry, looked up): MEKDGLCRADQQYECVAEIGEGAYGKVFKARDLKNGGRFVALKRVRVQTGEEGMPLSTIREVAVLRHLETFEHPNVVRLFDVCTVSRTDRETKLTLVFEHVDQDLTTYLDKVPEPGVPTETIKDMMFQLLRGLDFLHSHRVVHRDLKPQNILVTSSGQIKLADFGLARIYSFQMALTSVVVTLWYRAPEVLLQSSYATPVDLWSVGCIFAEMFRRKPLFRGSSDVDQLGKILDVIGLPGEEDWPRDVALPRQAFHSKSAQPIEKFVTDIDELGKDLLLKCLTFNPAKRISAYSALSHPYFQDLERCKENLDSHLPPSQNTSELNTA
# UniProt P15954, sequence (P15954 whole entry, looked up): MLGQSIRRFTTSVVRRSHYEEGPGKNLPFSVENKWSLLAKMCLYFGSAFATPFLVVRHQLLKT
Target,log2 fold change [1],log2 fold change [2],log2 fold change [3],log2 fold change [4],log2 fold change [5],log2 fold change [6],log2 fold change [7],log2 fold change [8],log2 fold change [9],log2 fold change [10],log2 fold change [11]
CDC25B isoform 4 (UniProt P30305),-0.04,-0.07,-0.157,0.088,0.047,0.071,0.115,0.054,0.014,-0.123,-0.013
CCNB1 (UniProt P14635),-0.031,-0.015,-0.03,0.016,-0.002,0,0.031,-0.015,-0.076,-0.032,-0.015
CMTR1 (UniProt Q8N1G2),-0.022,-0.015,-0.135,-0.01,-0.025,0.026,0.002,0.004,-0.083,-0.009,-0.016
CCAR2 isoform 2 (UniProt Q8N163),-0.056,-0.106,-0.013,-0.088,0.089,0.168,0.033,-0.039,-0.151,0.033,-0.014
COX7C (UniProt P15954),0.009,0.048,-0.013,0.046,0.014,-0.017,0.079,-0.003,-0.089,-0.059,-0.074
CDK19 (UniProt Q9BWU1),-0.131,-0.135,-0.093,-0.018,-0.085,0.016,-0.265,0.327,0.16,-0.089,-0.013
CHMP4C (UniProt Q96CF2),-0.003,-0.005,-0.089,-0.043,0.041,0.02,-0.138,0.028,-0.22,0.052,0.036
CSTF2 (UniProt P33240),0.015,-0.054,0.086,-0.031,-0.028,-0.08,-0.011,0.07,-0.049,-0.042,0.022
COX6B1 (UniProt P14854),-0.039,-0.019,-0.146,0.007,0.085,-0.06,-0.007,-0.009,-0.126,-0.017,0.078
CA8 (UniProt P35219),0.035,-0.069,-0.167,-0.058,0.049,0.025,0.108,0.029,-0.142,-0.027,0.094
CKB (UniProt P12277),-0.035,-0.02,-0.117,-0.033,-0.001,-0.023,-0.046,-0.117,-0.04,-0.018,0.063
CALCOCO2 isoform 4 (UniProt Q13137),-0.017,-0.075,-0.324 (active),-0.185,-0.006,-0.006,0.035,0.047,0.071,-0.034,0.005
CPSF7 isoform 3 (UniProt Q8N684),-0.063,0.025,0.027,0.013,-0.023,0.01,0.001,-0.069,0.054,-0.035,-0.011
CLPX (UniProt O76031),0.01,0.011,-0.031,-0.01,-0.019,0.007,0.011,0.022,0.058,-0.05,-0.002
CES2 isoform 4 (UniProt O00748),0.116,0.017,-0.051,0.095,-0.083,-0.017,-0.083,0.076,0.027,-0.016,0.02
CHAC2 (UniProt Q8WUX2),0.022,-0.019,-0.008,-0.028,-0.017,-0.016,-0.232,0.022,-0.03,0.419 (active),0.323
CBR1 (UniProt P16152),-0.002,0.025,-0.029,0.037,-0.008,-0.041,0.033,-0.011,-0.039,0.235 (active),-0.019
CHCHD1 (UniProt Q96BP2),0.017,-0.142,-0.149,-0.023,0.03,0.023,0.009,0.031,-0.015,-0.169,-0.004
CPSF6 isoform 2 (UniProt Q16630),-0.027,-0.037,-0.01,0.029,-0.008,-0.007,0.004,-0.225 (active),-0.003,-0.179,0.064
CASTOR2 (UniProt A6NHX0),0.076,0.113,-0.034,0.06,-0.072,0.056,0.04,-0.03,-0.005,0.076,-0.104
CLINT1 isoform 3 (UniProt Q14677),0.106,-0.027,0.078,0.058,-0.052,-0.035,-0.048,0.008,0.024,0.015,0.111
CSNK1D (UniProt P48730),-0.043,0.185,0.106,-0.02,-0.062,0,-0.025,0.054,0.107,0.173,0.109
COPS3 (UniProt Q9UNS2),0,-0.034,-0.002,0.011,0.002,-0.003,0.014,-0.02,-0.021,-0.019,0.011
CLCN3 (UniProt P51790),-0.019,-0.099,-0.264,-0.078,-0.012,-0.022,0.011,0.011,0.038,-0.01,-0.003
CAD (UniProt P27708),0.033,-0.014,-0.145,0.008,-0.026,0.088,0.014,0.003,0.108,-0.141,-0.089
CDK6 (UniProt Q00534),-0.004,-0.082,-0.017,-0.003,0.009,0.005,-0.006,0.131,0.146,0.017,0.036
CDK5 (UniProt Q00535),-0.045,-0.01,-0.065,-0.082,0.016,0.007,0.06,0.016,-0.1,-0.05,-0.022
